Data taken from PubChem BioAssay (NCATS).
Inconclusive results are not listed. Unmarked numbers belong to inactive results. The source made the active and inactive calls. Calls come from the whole dose curve; as a rule, active = well fitted cell-killing curve with a large enough effect; inconclusive = small, poorly fitted or top-dose-only effect, or effect the other way; inactive = flat fitted curve, though single readings scatter.

These compounds were tested on CAOV3 (assay: Primary qHTS to identify gynecologic anti-cancer compounds using libraries of approved drugs and bioactive compounds (AID 1345084; note: nearly all actives have a fitted effect of over 55% in size)). Details: Gynecologic cancer cell panel viability, ATPlite luminescence, 48 h; series mostly up to 57.5 µM; activity change, negative = cytotoxicity: at the top concentration.
Procedure, shortened: (§1)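 Cells, 1,000 per well, plated 16 h, then exposed 48 h at 37 C to compounds. Viability by ATPlite luminescence after 15 min at room temperature.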
% is set by controls: 0 for no effect and ±100 for the full control effect; potency is the fitted concentration of half-maximal effect.

| Compound | activity change, negative = cytotoxicity |
| --- | --- |
| O=C(O)CN(CCN(CC(=O)O)CC(=O)O)CCN(CC(=O)O)CC(=O)O | 24.5% [at 25.3 µM] |
| CN=C(NC#N)NCCSCc1nc[nH]c1C | -20.3% |
| NC/C=C/C(=O)O | 2.48% |
| Cc1ccc(/C(=C\CN2CCCC2)c2ccccn2)cc1 | -5% |
| NC(=O)c1ncn([C@@H]2O[C@H](CO)[C@@H](O)[C@H]2O)c1O | -5.03% |
| CC(C)[N+](C)(CCOC(=O)C1c2ccccc2Oc2ccccc21)C(C)C | 3.54% |
| O=C(O)CP(=O)(O)O | 3.06% |
| CCN(CC)CC(=O)Nc1c(C)cccc1C | 21.5% |
| NCCCNCCSP(=O)(O)O | 4.48% [at 11.6 µM] |
| Brc1c(NC2=NCCN2)ccc2nccnc12 | -1.67% |
| c1ccc2c(c1)CCCC2C1=NCCN1 (stereo unspecified) | 1.76% |

What follows are compounds tested on CASKI in the same assay as above. Details: Gynecologic cancer cell panel viability, ATPlite luminescence, 48 h; series mostly up to 57.5 µM; activity change, negative = cytotoxicity: at the top concentration.
Procedure, shortened: as §1

| Compound | activity change, negative = cytotoxicity | Potency |
| --- | --- | --- |
| CCN1CCc2nc(N)oc2CC1 | 8.48% |  |
| CCn1cc(C(=O)O)c(=O)c2cc3c(cc21)OCO3 | -4.24% [at 25.3 µM] |  |
| CCc1c(C)[nH]c2c1C(=O)C(CN1CCOCC1)CC2 (stereo unspecified) | 4.64% |  |
| COC(=O)[C@@H](N)Cc1ccc(O)c(O)c1 | -13.1% |  |
| CCOC(=O)c1cnc2c(cnn2CC)c1NN=C(C)C | -4.54% |  |
| Cc1scc2c1N(C(=O)CN1CCN(C)CC1)c1ccccc1NC2=O | 2.36% |  |
| CC(C)(C)NCC(O)c1cc(O)cc(O)c1 (stereo unspecified) | -3.06% |  |
| CC1=C(C)C(=O)C(CCCCC#CCCCC#CCO)=C(C)C1=O | -1.79% |  |
| C[N+](C)(C)CCOC(N)=O | 3.38% |  |
| NC(=O)c1cn(Cc2c(F)cccc2F)nn1 | 0.945% |  |
| CC(=O)OC(C)C[N+](C)(C)C (stereo unspecified) | -13.5% |  |
| NC(Cc1ccc(Cl)cc1)C(=O)O (stereo unspecified) | 7.36% [at 0.462 µM] |  |
| FC(F)(F)c1ccccc1-n1ccnc1 | -7.27% |  |
| CCCCNc1ccc(C(=O)OCCN(C)C)cc1 | -6.2% |  |
| O=C(O)CCCCCCCC(=O)O | 6.17% |  |
| CCN(CC)CCNC(=O)c1cc(S(C)(=O)=O)ccc1OC | -5.96% |  |
| O=C(O)CN(CCOCCOCCN(CC(=O)O)CC(=O)O)CC(=O)O | 2.67% [at 0.462 µM] |  |

| Compound | activity change, negative = cytotoxicity | Potency |
| --- | --- | --- |
| CC(=O)[C@]1(O)Cc2c(O)c3c(c(O)c2[C@@H](O[C@H]2C[C@H](N)[C@H](O)[C@H](C)O2)C1)C(=O)c1ccccc1C3=O |  | 1 µM (active) |
| CCN1CCC[C@H]1CNC(=O)c1c(O)c(Cl)cc(Cl)c1OC | -6.45% |  |
| CCCN(CCC)C(=O)C(CCC(=O)O)NC(=O)c1ccccc1 (stereo unspecified) | 1.64% |  |
| CN1C[C@H](C(=O)N[C@]2(C)O[C@@]3(O)[C@@H]4CCCN4C(=O)[C@H](Cc4ccccc4)N3C2=O)C[C@@H]2c3cccc4[nH]cc(c34)C[C@H]21 | -3.5% |  |
| NC(N)=NC(=O)Cc1c(Cl)cccc1Cl | -1.86% |  |
| O=C(O)CN(CCN(CC(=O)O)CC(=O)O)CCN(CC(=O)O)CC(=O)O | 9.85% [at 25.3 µM] |  |
| CN=C(NC#N)NCCSCc1nc[nH]c1C | 6.6% |  |
| NC/C=C/C(=O)O | 4.89% |  |
| Cc1ccc(/C(=C\CN2CCCC2)c2ccccn2)cc1 | 13.5% |  |
| CCCN(CCC)CCc1cccc2c1CC(=O)N2 | -9.68% |  |
| NC(=O)c1ncn([C@@H]2O[C@H](CO)[C@@H](O)[C@H]2O)c1O | -4.77% |  |
| CC(C)[N+](C)(CCOC(=O)C1c2ccccc2Oc2ccccc21)C(C)C | -20.4% |  |
| O=C(O)CP(=O)(O)O | -0.171% |  |
| CCN(CC)CC(=O)Nc1c(C)cccc1C | 5.1% |  |
| NCCCNCCSP(=O)(O)O | 0.847% [at 11.6 µM] |  |
| Brc1c(NC2=NCCN2)ccc2nccnc12 | -0.649% |  |
| c1ccc2c(c1)CCCC2C1=NCCN1 (stereo unspecified) | 18.7% |  |

The compounds below were run on Es-2 in the same assay as above. Details: Gynecologic cancer cell panel viability, ATPlite luminescence, 48 h; series mostly up to 57.5 µM; activity change, negative = cytotoxicity: at the top concentration.
Procedure, shortened: as §1

| Compound | activity change, negative = cytotoxicity | Potency |
| --- | --- | --- |
| CCN1CCc2nc(N)oc2CC1 | 3.98% |  |
| CCn1cc(C(=O)O)c(=O)c2cc3c(cc21)OCO3 | 8.12% [at 25.3 µM] |  |
| CCc1c(C)[nH]c2c1C(=O)C(CN1CCOCC1)CC2 (stereo unspecified) | 1.97% |  |
| COC(=O)[C@@H](N)Cc1ccc(O)c(O)c1 | -0.0496% |  |
| CCOC(=O)c1cnc2c(cnn2CC)c1NN=C(C)C | -0.384% |  |
| Cc1scc2c1N(C(=O)CN1CCN(C)CC1)c1ccccc1NC2=O | -15.6% |  |
| CC(C)(C)NCC(O)c1cc(O)cc(O)c1 (stereo unspecified) | -4.88% |  |
| CC1=C(C)C(=O)C(CCCCC#CCCCC#CCO)=C(C)C1=O | -2.8% |  |
| C[N+](C)(C)CCOC(N)=O | 8.53% |  |
| NC(=O)c1cn(Cc2c(F)cccc2F)nn1 | 1.54% |  |
| CC(=O)OC(C)C[N+](C)(C)C (stereo unspecified) | -23.8% |  |
| NC(Cc1ccc(Cl)cc1)C(=O)O (stereo unspecified) | 1.05% [at 0.462 µM] |  |
| FC(F)(F)c1ccccc1-n1ccnc1 | 1.21% |  |
| CCCCNc1ccc(C(=O)OCCN(C)C)cc1 | -9.3% |  |
| O=C(O)CCCCCCCC(=O)O | -3% |  |
| Nc1ncn([C@@H]2O[C@H](CO)[C@@H](O)[C@H]2O)c(=O)n1 |  | 3.98 µM (active) |
| CCN(CC)CCNC(=O)c1cc(S(C)(=O)=O)ccc1OC | 1.67% |  |
| O=C(O)CN(CCOCCOCCN(CC(=O)O)CC(=O)O)CC(=O)O | -1.06% [at 0.462 µM] |  |

| Compound | activity change, negative = cytotoxicity | Potency |
| --- | --- | --- |
| CC(=O)[C@]1(O)Cc2c(O)c3c(c(O)c2[C@@H](O[C@H]2C[C@H](N)[C@H](O)[C@H](C)O2)C1)C(=O)c1ccccc1C3=O |  | 1 µM (active) |
| CCN1CCC[C@H]1CNC(=O)c1c(O)c(Cl)cc(Cl)c1OC | 5.51% |  |
| CCCN(CCC)C(=O)C(CCC(=O)O)NC(=O)c1ccccc1 (stereo unspecified) | 7.02% |  |
| CN1C[C@H](C(=O)N[C@]2(C)O[C@@]3(O)[C@@H]4CCCN4C(=O)[C@H](Cc4ccccc4)N3C2=O)C[C@@H]2c3cccc4[nH]cc(c34)C[C@H]21 | -1.2% |  |
| C[n+]1cc2c3c(ccc2c2ccc4cc5c(cc4c21)OCO5)OCO3 |  | 8.91 µM (active) |
| NC(N)=NC(=O)Cc1c(Cl)cccc1Cl | 4.16% |  |
| O=C(O)CN(CCN(CC(=O)O)CC(=O)O)CCN(CC(=O)O)CC(=O)O | 7.16% [at 25.3 µM] |  |
| CN=C(NC#N)NCCSCc1nc[nH]c1C | 5.69% |  |
| NC/C=C/C(=O)O | 0.463% |  |
| Cc1ccc(/C(=C\CN2CCCC2)c2ccccn2)cc1 | -3.8% |  |
| CCCN(CCC)CCc1cccc2c1CC(=O)N2 | -2.1% |  |
| NC(=O)c1ncn([C@@H]2O[C@H](CO)[C@@H](O)[C@H]2O)c1O | -0.794% |  |
| CC(C)[N+](C)(CCOC(=O)C1c2ccccc2Oc2ccccc21)C(C)C | 4.06% |  |
| O=C(O)CP(=O)(O)O | 7.98% |  |
| CCN(CC)CC(=O)Nc1c(C)cccc1C | -16.2% |  |
| NCCCNCCSP(=O)(O)O | 6.18% [at 11.6 µM] |  |
| Brc1c(NC2=NCCN2)ccc2nccnc12 | 2.11% |  |
| c1ccc2c(c1)CCCC2C1=NCCN1 (stereo unspecified) | 19.9% |  |
